This is an account of results in PubChem BioAssay (EPA / NIEHS).

Results filed as inconclusive are left out. Active and inactive are the calls of the source. Rule for the calls, unless noted: active = hit-call score of the fitted dose curve at least 0.9, where 1 is the maximum; inactive = score below 0.9.

Sequence of human Ephrin type-A Receptor 1 (EphA1), EPHA1 (gene 2041) (P21709 whole entry, looked up): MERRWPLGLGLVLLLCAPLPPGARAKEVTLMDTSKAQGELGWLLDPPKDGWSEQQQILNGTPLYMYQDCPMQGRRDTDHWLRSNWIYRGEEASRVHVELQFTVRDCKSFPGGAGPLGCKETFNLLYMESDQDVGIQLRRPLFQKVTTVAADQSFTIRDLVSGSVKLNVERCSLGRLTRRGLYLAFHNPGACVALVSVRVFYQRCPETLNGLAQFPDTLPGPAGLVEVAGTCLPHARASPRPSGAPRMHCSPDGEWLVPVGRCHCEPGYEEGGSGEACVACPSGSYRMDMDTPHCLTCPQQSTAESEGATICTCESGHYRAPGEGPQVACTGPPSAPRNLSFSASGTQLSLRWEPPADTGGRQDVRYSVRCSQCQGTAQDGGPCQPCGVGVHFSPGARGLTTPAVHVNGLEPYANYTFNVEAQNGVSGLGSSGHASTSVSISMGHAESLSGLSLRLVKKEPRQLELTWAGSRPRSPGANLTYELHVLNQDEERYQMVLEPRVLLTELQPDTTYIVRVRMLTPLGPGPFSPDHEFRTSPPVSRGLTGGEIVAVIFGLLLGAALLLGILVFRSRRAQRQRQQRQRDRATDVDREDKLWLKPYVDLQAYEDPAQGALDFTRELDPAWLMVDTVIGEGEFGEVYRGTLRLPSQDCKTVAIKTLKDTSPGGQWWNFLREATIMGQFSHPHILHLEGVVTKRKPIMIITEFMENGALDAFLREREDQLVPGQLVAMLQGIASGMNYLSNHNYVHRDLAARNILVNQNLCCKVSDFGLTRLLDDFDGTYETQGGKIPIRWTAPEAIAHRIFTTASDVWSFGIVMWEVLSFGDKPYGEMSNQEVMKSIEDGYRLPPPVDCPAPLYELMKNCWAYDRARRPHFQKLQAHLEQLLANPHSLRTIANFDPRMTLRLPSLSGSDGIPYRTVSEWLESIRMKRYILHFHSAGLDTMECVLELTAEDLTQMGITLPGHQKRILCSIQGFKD
Sequence of human Dual Specificity Protein Phosphatase 3 (DUSP3), DUSP3 (gene 1845) (P51452 whole entry, looked up): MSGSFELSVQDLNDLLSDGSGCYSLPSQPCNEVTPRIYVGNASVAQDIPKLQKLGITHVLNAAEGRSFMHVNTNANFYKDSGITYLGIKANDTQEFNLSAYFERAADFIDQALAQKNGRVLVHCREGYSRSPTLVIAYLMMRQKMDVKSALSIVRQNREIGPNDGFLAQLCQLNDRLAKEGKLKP
Sequence of human Caspase 5 (CASP5), CASP5 (gene 838) (P51878 whole entry, looked up): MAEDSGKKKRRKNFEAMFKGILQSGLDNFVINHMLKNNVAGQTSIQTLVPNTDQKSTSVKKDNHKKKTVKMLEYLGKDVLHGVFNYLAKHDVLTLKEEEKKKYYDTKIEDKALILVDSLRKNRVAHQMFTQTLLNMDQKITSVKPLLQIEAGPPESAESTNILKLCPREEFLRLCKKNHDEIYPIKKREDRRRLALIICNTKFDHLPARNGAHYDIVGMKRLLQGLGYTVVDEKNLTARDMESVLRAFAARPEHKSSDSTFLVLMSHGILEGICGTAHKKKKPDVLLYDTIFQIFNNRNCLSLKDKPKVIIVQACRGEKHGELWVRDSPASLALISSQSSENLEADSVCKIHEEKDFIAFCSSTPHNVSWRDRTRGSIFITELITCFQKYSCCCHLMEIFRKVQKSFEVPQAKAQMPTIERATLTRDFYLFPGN

Read-out in one experiment: not listed separately
Briefly: BSK_SAg_PBMCCytotoxicity: PBMC Cytotoxicity Assessment in the BioMAP Diversity Plus: SAg Assay (AID 2283093).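 For AC50: PBMC superantigen activated with SEB plus TSST-1 one hour after compound addition.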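 Note: PBMC viability measured as Alamar Blue reduction fluorescence at 546/580 nm; fitted both ways against DMSO so a hit may be loss or gain of signal.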 The settings on record: primary human HUVEC with PBMC. In outline:
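Alamar Blue reduction (6 h, 546/580 nm) reports PBMC cytotoxicity after 90 h superantigen activation (SEB, TSST-1; 20 ng/mL final each) with 1 h compound pre-treatment. Gain or loss of signal fitted versus DMSO.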
For the compound `CCCCCCCCCCCCCCCC(=O)OC/C=C(C)/C=C/C=C(C)/C=C/C1=C(C)CCCC1(C)C`, the result was inactive.

Consider `CCC(C)c1cc([N+](=O)[O-])cc([N+](=O)[O-])c1OC(=O)OC(C)C` (stereo not drawn), for which the AC50 was 28.3 µM (active).

For `C=C(C)C(=O)OCCOCCOCCOCCOC(=O)C(=C)C`, the outcome was inactive.

In the case of `c1ccc(Oc2ccccc2)cc1`, the result was inactive.

Regarding `CCN(CC)C(=O)N(CC)CC`, the result was inactive.

Take `c1ccc(CCc2ccccc2)cc1`: the AC50 was 34.2 µM (active).

In the case of `c1ccc2cc(Nc3ccc(Nc4ccc5ccccc5c4)cc3)ccc2c1`, the result was inactive.

Turning to `CC(C)(C)CC(C)(C)c1ccc(OCCOCC[N+](C)(C)Cc2ccccc2)cc1`, the AC50 was 3.23 µM (active).

For the compound `C=C(C)C(=O)OCC(CC)(COC(=O)C(=C)C)COC(=O)C(=C)C`, the result was inactive.

Read-out in the next experiment: Interleukin-8 (IL8), CXCL8 (gene 3576)
Briefly: BSK_SAg_IL8: BioMAP Diversity Plus: SAg Assay for Interleukin-8 (IL8) Biomarker Activity (AID 2283094). The settings on record: primary human HUVEC with PBMC; actives raise or lower the signal. In outline: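 Chemicals were dosed onto a human endothelial–PBMC co-culture, and IL-8 was quantified by ELISA after 24 h. Both increases and decreases were fitted relative to DMSO.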
On to `CCCCCCCCCCCCCCCC(=O)OC/C=C(C)/C=C/C=C(C)/C=C/C1=C(C)CCCC1(C)C`, for which the result was inactive.

As to `CCC(C)c1cc([N+](=O)[O-])cc([N+](=O)[O-])c1OC(=O)OC(C)C` (stereo not drawn), the result was inactive.

Take `C=C(C)C(=O)OCCOCCOCCOCCOC(=O)C(=C)C`: the outcome was inactive.

With `c1ccc(Oc2ccccc2)cc1`, the outcome was inactive.

As to `CCN(CC)C(=O)N(CC)CC`, the result was inactive.

Regarding `c1ccc(CCc2ccccc2)cc1`, the concentration at half-maximal activity (AC50) was 31.6 µM (active).

In the case of `c1ccc2cc(Nc3ccc(Nc4ccc5ccccc5c4)cc3)ccc2c1`, the result was inactive.

Turning to `CC(C)(C)CC(C)(C)c1ccc(OCCOCC[N+](C)(C)Cc2ccccc2)cc1`, the concentration at half-maximal activity (AC50) was 2.46 µM (active).

As to `C=C(C)C(=O)OCC(CC)(COC(=O)C(=C)C)COC(=O)C(=C)C`, the result was inactive.

For the compound `CC(C)(N=C=O)c1cccc(C(C)(C)N=C=O)c1`, the outcome was inactive.

Read-out in another experiment: not listed separately
Nature of the experiment: BSK_SAg_Proliferation: Cell Proliferation Assessment in the BioMAP Diversity Plus: SAg Assay (AID 2283095).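 Note: relative cell number as total protein by SRB absorbance in sub-confluent culture.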 The conditions noted are these: primary human HUVEC with PBMC. In outline: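 Absorbance of sulforhodamine B at 560 nm reports total protein in a human vascular endothelial/PBMC co-culture after 96 h chemical exposure. Gain or loss of signal is fitted in both directions against DMSO.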
Take `CCCCCCCCCCCCCCCC(=O)OC/C=C(C)/C=C/C=C(C)/C=C/C1=C(C)CCCC1(C)C`: the half-maximal activity concentration (AC50) is 20 µM (active).

With `CCC(C)c1cc([N+](=O)[O-])cc([N+](=O)[O-])c1OC(=O)OC(C)C` (stereo not drawn), the half-maximal activity concentration (AC50) was 9.53 µM (active).

With `C=C(C)C(=O)OCCOCCOCCOCCOC(=O)C(=C)C`, the AC50 is 23.9 µM (active).

As for `c1ccc(Oc2ccccc2)cc1`, the result was inactive.

On to `CCN(CC)C(=O)N(CC)CC`, for which the result was inactive.

For the compound `c1ccc2cc(Nc3ccc(Nc4ccc5ccccc5c4)cc3)ccc2c1`, the outcome was inactive.

On to `CC(C)(C)CC(C)(C)c1ccc(OCCOCC[N+](C)(C)Cc2ccccc2)cc1`, for which the AC50 is 0.773 µM (active).

Turning to `C=C(C)C(=O)OCC(CC)(COC(=O)C(=C)C)COC(=O)C(=C)C`, the AC50 is 8.4 µM (active).

With `CC(C)(N=C=O)c1cccc(C(C)(C)N=C=O)c1`, the outcome was inactive.

Read-out in a further experiment: not listed separately
Briefly: BSK_SAg_SRB: Viability Assessment in the BioMAP Diversity Plus: SAg Assay (AID 2283096).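 Note: cells read one day after compound addition; hits may be either gain or loss of signal compared with DMSO.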 The conditions noted are these: primary human HUVEC with PBMC. An outline of the steps:
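This overt-cytotoxicity endpoint quantifies protein in human endothelial/PBMC co-cultures at 24 h using SRB absorbance (560 nm) after trichloroacetic acid fixation. Values reflect signal change from the DMSO negative control, fitted bidirectionally.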
Turning to `CCCCCCCCCCCCCCCC(=O)OC/C=C(C)/C=C/C=C(C)/C=C/C1=C(C)CCCC1(C)C`, the outcome was inactive.

As for `CCC(C)c1cc([N+](=O)[O-])cc([N+](=O)[O-])c1OC(=O)OC(C)C` (stereo not drawn), the AC50 is 20 µM (active).

For the compound `C=C(C)C(=O)OCCOCCOCCOCCOC(=O)C(=C)C`, the result was inactive.

Take `c1ccc(Oc2ccccc2)cc1`: the result was inactive.

With `CCN(CC)C(=O)N(CC)CC`, the result was inactive.

Consider `c1ccc(CCc2ccccc2)cc1`, for which the concentration at half-maximal activity (AC50) is 35.9 µM (active).

For the compound `c1ccc2cc(Nc3ccc(Nc4ccc5ccccc5c4)cc3)ccc2c1`, the result was inactive.

With `CC(C)(C)CC(C)(C)c1ccc(OCCOCC[N+](C)(C)Cc2ccccc2)cc1`, the AC50 was 8.46 µM (active).

Regarding `C=C(C)C(=O)OCC(CC)(COC(=O)C(=C)C)COC(=O)C(=C)C`, the result was inactive.

Consider `CC(C)(N=C=O)c1cccc(C(C)(C)N=C=O)c1`, for which the result was inactive.

For the next experiment, the target named is human CYP19A1, CYP19A1 (gene 1588) (UniProt P11511). Briefly: NVS_ADME_hCYP19A1: NovaScreen (NVS) CYP450-related Enzyme Activity (ADME) Assay for human CYP19A1 (AID 2283098; active = hit-call score of the fitted dose curve at least 0.9, where 1 is the maximum;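 for AC50: potency for inhibitors seen as loss of fluorescent enzyme signal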).
Sequence of human CYP19A1, CYP19A1 (gene 1588) (P11511 whole entry, looked up): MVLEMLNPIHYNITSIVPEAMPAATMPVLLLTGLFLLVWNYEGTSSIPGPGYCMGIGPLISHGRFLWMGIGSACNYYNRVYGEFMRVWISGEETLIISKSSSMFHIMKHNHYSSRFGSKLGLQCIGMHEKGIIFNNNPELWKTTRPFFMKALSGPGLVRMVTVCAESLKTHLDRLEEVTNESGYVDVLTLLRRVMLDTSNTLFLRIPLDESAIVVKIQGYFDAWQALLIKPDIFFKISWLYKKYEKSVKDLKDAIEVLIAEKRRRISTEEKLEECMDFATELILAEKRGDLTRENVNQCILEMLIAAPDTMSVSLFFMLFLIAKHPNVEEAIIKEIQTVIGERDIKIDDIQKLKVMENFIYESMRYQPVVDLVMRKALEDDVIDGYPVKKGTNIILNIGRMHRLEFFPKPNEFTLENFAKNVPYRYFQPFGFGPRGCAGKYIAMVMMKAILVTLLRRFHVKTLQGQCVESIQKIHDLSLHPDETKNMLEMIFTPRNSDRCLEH
Settings: not given
In outline: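 Compounds were first screened at 10 uM in duplicate against purified enzyme, with a fluorogenic substrate and fluorescence intensity detection after 0.5 h. Inhibition appears as reduced signal against acetonitrile control.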
Regarding `CCCCCCC(=O)c1ccccc1`, the AC50 was 5.7 µM (active).

With `CS(C)=O`, the call was inactive.

As to `CN1C(=O)c2ccccc2C1=O`, the outcome was inactive.

The next experiment addresses human Caspase 5 (CASP5), CASP5 (gene 838) (UniProt P51878). Nature of the experiment: NVS_ENZ_hCASP5: NovaScreen (NVS) Enzymatic Assay for human Caspase 5 (CASP5) (AID 2283137; active = hit-call score of the fitted dose curve at least 0.9, where 1 is the maximum).
Settings: not given
In outline:
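Chemicals were first tested in duplicate at 25 uM against recombinant caspase 5 from E. coli. Activity was read by fluorescence intensity 2 hours after dosing. Those passing a preset inhibition threshold were retested in singleton concentration-response up to 50 uM.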
As for `CCCCCCCCCCCCCCCC(=O)OC/C=C(C)/C=C/C=C(C)/C=C/C1=C(C)CCCC1(C)C`, the concentration at half-maximal activity (AC50) is 5.57 µM (active).

With `CCCC[O][Al]([O]CCCC)[O]CCCC`, the concentration at half-maximal activity (AC50) was 0.138 µM (active).

Take `c1ccc(Oc2ccccc2)cc1`: the compound was called inactive.

Turning to `c1ccc2cc(Nc3ccc(Nc4ccc5ccccc5c4)cc3)ccc2c1`, the call was inactive.

The target of a further experiment is human Beta-secretase (BACE), BACE1 (gene 23621) (UniProt P56817). Briefly: NVS_ENZ_hBACE: NovaScreen (NVS) Enzymatic Assay for human Beta-secretase (BACE) (AID 2283140; active = hit-call score of the fitted dose curve at least 0.9, where 1 is the maximum;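 note: hits are inhibitors that reduce fluorescent substrate signal versus DMSO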).
Sequence of human Beta-secretase (BACE), BACE1 (gene 23621) (P56817 whole entry, looked up): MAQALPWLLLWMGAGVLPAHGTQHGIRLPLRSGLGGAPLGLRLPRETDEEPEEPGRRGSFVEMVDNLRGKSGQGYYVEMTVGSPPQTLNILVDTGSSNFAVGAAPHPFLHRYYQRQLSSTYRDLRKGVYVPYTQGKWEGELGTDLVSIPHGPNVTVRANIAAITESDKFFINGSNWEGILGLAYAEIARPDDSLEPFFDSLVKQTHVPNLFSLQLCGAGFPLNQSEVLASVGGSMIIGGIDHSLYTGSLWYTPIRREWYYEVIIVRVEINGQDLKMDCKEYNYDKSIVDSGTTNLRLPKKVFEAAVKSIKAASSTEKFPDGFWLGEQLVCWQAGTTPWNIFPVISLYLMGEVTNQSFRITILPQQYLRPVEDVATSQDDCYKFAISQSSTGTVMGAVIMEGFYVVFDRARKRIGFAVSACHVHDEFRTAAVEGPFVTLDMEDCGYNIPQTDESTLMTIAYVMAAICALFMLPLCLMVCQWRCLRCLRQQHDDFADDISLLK
Settings: not given
An outline of the steps:
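Fluorescence intensity read-out of protease activity defines this endpoint; signal loss relative to DMSO baseline marks inhibition. Recombinant enzyme from SF9 cells, cell-free format, 1 h exposure. Single-concentration duplicate screen (25 uM) precedes concentration-series follow-up.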
With `CCCC[O][Al]([O]CCCC)[O]CCCC`, the outcome was inactive.

`CCOCCOCCOCC`: the result was inactive.

Turning to `COC(C)(C)CCO`, the call was inactive.

Consider `c1ccc2cc(Nc3ccc(Nc4ccc5ccccc5c4)cc3)ccc2c1`, for which the AC50 was 13.1 µM (active).

For the compound `C=C(C)C(=O)OCC(CC)(COC(=O)C(=C)C)COC(=O)C(=C)C`, the AC50 is 17.1 µM (active).

Turning to `CC(C)(N=C=O)c1cccc(C(C)(C)N=C=O)c1`, the call was inactive.

Consider `CCCCCC(C)=O`, for which the call was inactive.

Another experiment has as its target human Dual Specificity Protein Phosphatase 3 (DUSP3), DUSP3 (gene 1845) (UniProt P51452). Briefly: NVS_ENZ_hDUSP3: NovaScreen (NVS) Enzymatic Assay for human Dual Specificity Protein Phosphatase 3 (DUSP3) (AID 2283152; active = hit-call score of the fitted dose curve at least 0.9, where 1 is the maximum;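 note: phosphatase activity of recombinant human DUSP3 on a fluorogenic substrate without cells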).
Settings: not given
The method, then:
NVS_ENZ_hDUSP3 is a biochemical, single-readout assay that uses extracted gene-proteins in a cell-free assay. Measurements were taken 0 hour after chemical dosing in a 96-well plate.NVS_ENZ_hDUSP3 is one of one assay component(s) measured or calculated from the NVS_ENZ_hDUSP3 assay. It is designed to make measurements of enzyme activity, a form of enzyme reporter, as detected with fluorescence intensity signals by Fluorescence technology.Data from the assay component NVS_ENZ_hDUSP3 was analyzed into 1 assay endpoint. This assay endpoint, NVS_ENZ_hDUSP3, was analyzed in the positive analysis fitting direction relative to DMSO as the negative control and baseline of activity. Using a type of enzyme reporter, loss-of-signal activity can be used to understand changes in the enzymatic activity as they relate to the gene DUSP3. Furthermore, this assay endpoint can be referred to as a primary readout, because this assay has produced multiple assay endpoints where this one serves a enzymatic activity function. To generalize the intended target to other relatable targets, this assay endpoint is annotated to the phosphatase intended target family, where the subfamily is dual-specific phosphatase.
Binding assays used specific radioligands (tritiated, iodinated) with non-radioactive competitive displacement ligands in agonist or antagonist protocols (as indicated) and various reference compounds and inhibitors to titrate specific binding to receptors and transporters. Most enzyme assays (CYPs, kinases, phosphatases, proteases, HDACs) used recombinant protein and specific substrates (fluorescence mostly, some colorimetric and radioactive) and inhibitors, followed by a biochemical separation of substrate and product. All assays for the biochemical HTS were initially run in duplicate at a single concentration (10 uM for CYP450 assays and 25 uM for all others). […] Each assay was run with positive and negative controls, and concurrent controls on every plate. The follow-up (secondary) screen tested active chemical-pairs in concentration series, as well as a few additional assays not tested in the primary screen, some selected negative inactives, and several cases re-run in the concentration series for confirmatory purposes.
As for `CCCCCCCCCCCCCCCC(=O)OC/C=C(C)/C=C/C=C(C)/C=C/C1=C(C)CCCC1(C)C`, the AC50 was 25 µM (active).

Consider `NC(=S)NNC(N)=S`, for which the AC50 is 4.96 µM (active).

On to `c1ccc2cc(Nc3ccc(Nc4ccc5ccccc5c4)cc3)ccc2c1`, for which the AC50 is 22.4 µM (active).

As for `C=C(C)C(=O)OCC(CC)(COC(=O)C(=C)C)COC(=O)C(=C)C`, the AC50 is 12.4 µM (active).

The next experiment has as its target human Ephrin type-A Receptor 1 (EphA1), EPHA1 (gene 2041) (UniProt P21709). Briefly: NVS_ENZ_hEphA1: NovaScreen (NVS) Enzymatic Assay for human Ephrin type-A Receptor 1 (EphA1) (AID 2283158; active = hit-call score of the fitted dose curve at least 0.9, where 1 is the maximum;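 note: activity is signal loss versus DMSO meaning EphA1 kinase inhibition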).
Settings: not given
An outline of the steps: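 Here the EphA1 protein is recombinant and the substrate fluorescent, with electrophoretic separation before fluorescence detection at 1 hour. Signal loss against DMSO defines activity; plate controls included; follow-up concentration series reach 50 uM.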
As to `CCC(C)c1cc([N+](=O)[O-])cc([N+](=O)[O-])c1OC(=O)OC(C)C` (stereo not drawn), the concentration at half-maximal activity (AC50) was 14 µM (active).

On to `CC(=O)C(C)O` (stereo not drawn), for which the result was inactive.

For `C=C(C)C(=O)OCCOCCOCCOCCOC(=O)C(=C)C`, the AC50 was 35.3 µM (active).

In the case of `OCCCCC(O)CO` (stereo not drawn), the AC50 is 5.49 µM (active).

Take `COCCOC(=O)c1ccccc1C(=O)OCCOC`: the call was inactive.

Take `CCN(CC)C(=O)N(CC)CC`: the AC50 is 25 µM (active).

`CCOc1ccc(NC(=O)CC(C)=O)cc1`: the result was inactive.

As for `Cc1ncc([N+](=O)[O-])n1CCO`, the AC50 is 11.7 µM (active).

For the compound `CCCCSCCCC`, the result was inactive.

As for `c1ccc2cc(Nc3ccc(Nc4ccc5ccccc5c4)cc3)ccc2c1`, the call was inactive.

On to `CC(C)(N=C=O)c1cccc(C(C)(C)N=C=O)c1`, for which the compound was called inactive.

Consider `C=CC(=O)OCCCC`, for which the call was inactive.

As usually defined, the AC50 is the midpoint of the concentration-response curve, whichever way the signal moves.
